Bioassay records deposited in PubChem BioAssay by several laboratories.
Hits are enriched below; roughly 2.2% of the tested compounds scored in any of these assays.
LYP act – activators of human LYP (PTPN22) phosphatase. 0.11% of 96,000 active. activation, % at 2 µM. AID 697. Q9Y2R2. recombinant LYP, DiFMUP fluorescence; 0 = plate median, 100 = signal doubled;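 active = activation at 2 µM above a set limit, the mean plus 5 SD, cut at about 37% in these data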
FAK blocker – inhibitors of human focal adhesion kinase. 0.84% of 97,000 active. biochemical FAK kinase activity assay. Q05397. AID 727. inhibition, %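 (tested at 7 µM)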; in the data active = inhibition above about 19%;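 also: 0% = DMSO and 100% = reference compound high control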
MRP resist rev – reverses drug resistance mediated by MRP | H69AR cells + 2 uM doxorubicin, CellTiter-Glo, 72 h | differential viability (reversal), % at 10 µM | 0.04% of 85,000 active;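 active = viability drop by adding the cancer drug above about 55%, with treated viability meeting a 40% cutoff, limit read from the data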;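 also: viability without doxorubicin minus viability with 2 µM doxorubicin for each compound; larger differential means the compound sensitizes cells more to doxorubicin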
MRP-1 activ – activators of MRP-1 | H69AR cells + doxorubicin, viability rescue, CellTiter-Glo | viability increase, % at 10 µM | 0.61% of 140,000 active;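 active = viability gain under doxorubicin at or above a set limit, the compound median plus 3 SD, cut at about 4.7% in these data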;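 also: MRP-1 overexpressing cells given doxorubicin 25 µM after compound pretreatment; 18-22 h compound pretreatment then 72 h with doxorubicin before readout; 0% = doxorubicin-only wells and 100% = vehicle-treated cells without doxorubicin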
PTPN22 inh 2 – LYP (human) phosphatase inhibition; Q9Y2R2; recombinant LYP catalytic domain, DiFMUP fluorescence; inhibition, % at 2 µM; 0.21% of 96,000 active;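 active = inhibition at 2 µM at or above a set limit, the screen mean plus 3 SD, cut at about 24% in these data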;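 also: 0% = DMSO with enzyme and 100% = enzyme fully blocked by orthovanadate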
PLAP activator – human PLAP activation | purified PLAP enzyme, luminescent substrate read-out; active compounds read high | P05187 | activation fold at 20 µM | 1.2% of 96,000 active | AID 696; in the data active = activation fold above about 2
An asterisk follows results filed as active.

How did O=C(CC12CC3CC(CC(C3)C1)C2)NC(=S)N1CCCCC1 do in these assays?
MRP-1 activ: -2

Results for CCNc1sc(C(=O)c2cccs2)c(N)c1-c1nc2ccccc2s1 ?
LYP act: -9; FAK blocker: 3; MRP resist rev: 36; MRP-1 activ: 9.0*; PTPN22 inh 2: 10; PLAP activator: 1.1

Results for Cc1ccc(C(=O)Nc2nc(=O)n(C(=O)CC(C)C)s2)cc1 ?
FAK blocker: 0; MRP-1 activ: 3; PLAP activator: 1.2

How did CCC/C=C(\CCC)C(NS(=O)(=O)c1cccc2cccnc12)c1ccc(C(=O)OC)cc1 (stereo not given) do in these assays?
MRP-1 activ: 0

How did CCOC(=O)c1sc2nc(CN3CCN(c4cccc(C(F)(F)F)c4)CC3)[nH]c(=O)c2c1C do in these assays?
MRP-1 activ: -2

Results for Oc1ccc(-c2nc(-c3ccc(O)c(O)c3)cs2)cc1 ?
MRP resist rev: -27; MRP-1 activ: 9.1*; PLAP activator: 0.6

What do the screens show for `O=C(Nc1ccccc1)C1=C(O)CC(c2ccc(Cl)cc2)N2CCN=C12` (stereo not given)?
MRP-1 activ: -1

How did O=C(CC(NC(=O)C(F)(F)F)c1ccccc1)Nc1nnc(CCc2ccccc2)s1 (stereo not given) do in these assays?
MRP-1 activ: 9.3*

Results for COc1ccc(CNC(=O)COC(=O)CC2CCCC2)cc1 ?
MRP-1 activ: -1

What do the screens show for `CCOc1ccc(C(=O)Nc2ccc(N3CCCC3)cc2)cc1`?
LYP act: 2; FAK blocker: 17; MRP-1 activ: 0; PTPN22 inh 2: 1; PLAP activator: 1.3

How did COc1ccc(C2N(Cc3ccccc3)CC(=O)N2/N=C(\C)c2ccccc2)cc1 (stereo not given) do in these assays?
MRP-1 activ: -2

Results for Cn1cc(C(=O)c2ccc(Cl)cc2Cl)cc1C(=O)N/N=C(\N)COc1cccc(C(F)(F)F)c1 ?
LYP act: -4; FAK blocker: -1; MRP resist rev: -40; MRP-1 activ: -2; PTPN22 inh 2: 4; PLAP activator: 2*

What do the screens show for `COc1ccccc1NC(=O)c1cccs1`?
LYP act: -1; FAK blocker: 1; MRP-1 activ: -1; PTPN22 inh 2: 2; PLAP activator: 0.9

How did O=C(CN1CCCC1)Nc1c2c(nc3ccccc13)N(Cc1ccccc1)CC2 do in these assays?
LYP act: -2; FAK blocker: -1; MRP resist rev: 6; MRP-1 activ: -2; PTPN22 inh 2: 0; PLAP activator: 2*

What do the screens show for `Cc1cccc(-n2c(SCc3cc(=O)n4c(C)cccc4n3)nc3[nH]ncc3c2=O)c1`?
LYP act: 4; FAK blocker: 1; MRP resist rev: -13; MRP-1 activ: -1; PTPN22 inh 2: -4; PLAP activator: 2.8*

How did CC1(c2ccc(OC(F)F)cc2)NC(=O)N(/N=C/c2c(O)ccc3ccccc23)C1=O (stereo not given) do in these assays?
MRP-1 activ: -2

What do the screens show for `COc1ccc(C(=O)Nc2ccccc2Cc2ccccc2)c(OC)c1`?
MRP-1 activ: 5.3*

What do the screens show for `CCOC(=O)CN1C(=O)C(Sc2n[nH]c(-c3ccccc3)n2)CCc2ccccc21` (stereo not given)?
LYP act: -18; FAK blocker: -1; MRP-1 activ: 0; PTPN22 inh 2: 18; PLAP activator: 2*

What do the screens show for `Cc1cc(NC(=O)CSc2nc3ccccc3[nH]2)no1`?
LYP act: 8; FAK blocker: -1; MRP resist rev: 6; MRP-1 activ: -3; PTPN22 inh 2: -9; PLAP activator: 1.6

Results for COc1ccc(OC)c(-c2cc(C(=O)Nc3c(C)nn(Cc4ccccc4C)c3C)no2)c1 ?
LYP act: -2; FAK blocker: 5; MRP resist rev: 2; MRP-1 activ: 9.3*; PTPN22 inh 2: 1; PLAP activator: 0.9

What do the screens show for `Cc1cc(-c2c(C)[nH]n(-c3ccc(Cl)cc3)c2=O)n[nH]1`?
LYP act: -82; FAK blocker: -3; MRP-1 activ: 1; PTPN22 inh 2: 82*; PLAP activator: 2*

What do the screens show for `Cc1cccc(C(=O)c2cnc3ccccc3c2-c2ccccc2)c1`?
LYP act: -5; FAK blocker: 3; MRP-1 activ: 5.0*; PTPN22 inh 2: 8; PLAP activator: 1.3

Results for CCCCN(CCCC)S(=O)(=O)c1ccc(NC(=O)Cc2cccs2)cc1 ?
LYP act: -3; FAK blocker: 4; MRP resist rev: 0; MRP-1 activ: -4; PTPN22 inh 2: 0; PLAP activator: 0.7

Results for O=C(NS(=O)(=O)Oc1cccc(Cl)c1Cl)OC[C@@H]1CCCN2CCCCC12 (stereo not given in full) ?
MRP-1 activ: -2

Results for COc1ccc(-c2cc3nc(-c4ccccc4)cc(N4CCC5(CC4)OCCO5)n3n2)cc1 ?
LYP act: -4; FAK blocker: 0; MRP resist rev: 2; MRP-1 activ: 9.0*; PTPN22 inh 2: 3; PLAP activator: 1.5

What do the screens show for `CCCOC1OC(=O)c2c1ccc(OC)c2OC` (stereo not given)?
MRP-1 activ: 1

Results for CCOC(=O)c1[nH]nc(-c2cc(CC)c(O)cc2O)c1-c1cscn1 ?
LYP act: 2; FAK blocker: -1; MRP resist rev: -2; MRP-1 activ: -4; PTPN22 inh 2: 0; PLAP activator: 2.1*

How did O=C(CSc1nnc(-c2ccc(Cl)s2)o1)N1CCc2ccccc21 do in these assays?
LYP act: -3; FAK blocker: 1; MRP resist rev: -6; PTPN22 inh 2: 3; PLAP activator: 1

Results for CN(C)c1ccc(/C=N/N=C2/NC(=O)/C(=C/c3ccc([N+](=O)[O-])cc3)S2)cc1 ?
LYP act: -23; FAK blocker: 4; MRP-1 activ: -5; PTPN22 inh 2: 25*; PLAP activator: 1.1

Results for CN(CC(=O)NCCc1ccc(Cl)cc1)S(=O)(=O)c1ccc2c(c1)c(=O)n(C)c(=O)n2C ?
LYP act: 3; FAK blocker: 1; MRP resist rev: 4; MRP-1 activ: 6.1*; PTPN22 inh 2: -4; PLAP activator: 1.6

How did C=CCNc1sc(C(=O)c2ccccc2)c(N)c1-c1nc2ccccc2s1 do in these assays?
LYP act: -7; FAK blocker: -1; MRP resist rev: 0; MRP-1 activ: 3; PTPN22 inh 2: 8; PLAP activator: 1

Results for CCCCN(C(=O)Cc1cccs1)c1nnc(-c2cccnc2)s1 ?
LYP act: -5; FAK blocker: -2; MRP resist rev: 22; MRP-1 activ: 5.8*; PTPN22 inh 2: 1

Results for O=[N+]([O-])c1ccc(N/N=C/c2ccccc2)c(F)c1 ?
MRP-1 activ: 5.2*

How did O=C(COc1ccccc1-c1ccccc1)c1ccccc1 do in these assays?
MRP-1 activ: 2

How did Cc1occc1C(=O)NNC(=O)c1ccccc1Br do in these assays?
MRP-1 activ: -2
